Measurements as given in PubChem BioAssay.
“And” between values parts separate entries of the source, which are not always exact repeats. Identical values can stand only once. Records with an inconclusive call do not appear. The source made the active and inactive calls.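 How the source made its calls, unless noted: active means compound whose remaining NAD level is above about 45 nM (limit read from the data); inactive means the rest.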

Columns and labels:
[1] = viability loss in pontine glioma line – cell-based, SU-DIPG-XVII, MIPE5.0, CellTiter-Glo, qHTS, dose response (AID 1347060; cut-off not given, nearly all actives have AC50 up to about 26 µM); details: CellTiter-Glo ATP luminescence
[2] = viability loss in pontine glioma line – cell-based, JHH-DIPG-1, MIPE4.0, CellTiter-Glo, qHTS, dose response (AID 1347062; cut-off not given, nearly all actives have AC50 up to about 27 µM); details: JHH-DIPG-1 viability, CellTiter-Glo ATP luminescence
[3] = viability loss in pontine glioma line – cell-based, SU-DIPG-IV, MIPE4.0, CellTiter-Glo, qHTS, dose response (AID 1347063; cut-off not given, nearly all actives have AC50 up to about 30 µM;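 further: compound exposure lasted 48 hours before the viability readout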); details: CellTiter-Glo ATP luminescence
[4] = viability loss in pontine glioma line – cell-based, SU-DIPG-XIII, MIPE5.0, CellTiter-Glo, qHTS, dose response (AID 1347064; cut-off not given, nearly all actives have AC50 up to about 23 µM); details: CellTiter-Glo ATP luminescence
[5] = JHH-DIPG-1 glioma cell viability, MIPE5.0 library, CellTiter-Glo luminescence, qHTS (AID 1347067; cut-off not given, nearly all actives have AC50 up to about 26 µM;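 further: cells exposed to compound for 48 hours before readout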); details: JHH-DIPG-1 glioma viability, CellTiter-Glo ATP luminescence
[6] = growth inhibition of DIPG cells – cell-based, MIPE5.0 library, qHTS (AID 1347068; cut-off not given, nearly all actives have IC50 up to about 30 µM); details: SU-DIPG-XXV viability
[7] = target: NAD(+) hydrolase SARM1 (Homo sapiens) (UniProt Q6SZW1); experiment: blocking NAD cleavage by SARM1 SAM-TIR – cell lysate, NAD-Glo luminescence (AID 1508614); details: SAM-TIR HEK293T lysate NADase, at 1 µM, stronger effect = higher value;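 further: higher remaining NAD means stronger inhibition of SARM1 NADase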
[8] = viability loss in pontine glioma line – cell-based, SU-DIPG-XIII, MIPE4.0, CellTiter-Glo, qHTS, dose response (AID 1347061; cut-off not given, nearly all actives have AC50 up to about 37 µM;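 further: cells exposed to compound for 48 hours before readout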); details: CellTiter-Glo ATP luminescence
[9] = growth inhibition of DIPG cells – cell-based, MIPE4.0 library, CellTiter-Glo luminescence, qHTS (AID 1347066; cut-off not given, nearly all actives have AC50 up to about 30 µM;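 further: cells exposed to compound for 48 hours before readout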); details: SU-DIPG-VI viability, CellTiter-Glo ATP luminescence
[10] = compounds altering viability of human ES cells (AID 493140; call rule not given here;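 further: cells exposed to compounds for four days before counting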); details: human embryonic stem cell survival screen; stronger effect = higher value
[11] = target: ATP-dependent translocase ABCB1 (Homo sapiens) (UniProt P08183); experiment: P-glycoprotein substrate transport blockade – cell-based (AID 377; in the data active means fluorescence slope change above about 50%); details: MDR1-expressing cells, fluorescent substrate accumulation slope; stronger effect = higher value; concentration not given here
[12] = growth inhibition, single agent or in combination, cell-based, chromothripsis tumors, cisplatin or BGB combos (AID 1671449; in the data active means inhibition above about 80%;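 further: cells exposed for 96 hours; 0% = vehicle DMSO and 100% = killing by high DMSO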); details: LFS_MB_P medulloblastoma cells
[13] = growth inhibition, single agent and combos, cell-based, chromothripsis tumors, cisplatin or BGB combos (AID 1671450; in the data active means inhibition above about 80%;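 further: cells exposed to compound for four days; 0% = vehicle DMSO and 100% = cell killing by high DMSO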); details: HDN33 neuroblastoma cells, stronger effect = higher value
[14] = growth inhibition, single agents and combos, ICB984, cell-based, cisplatin or BGB combos, synergistic combos for chromothripsis tumors (AID 1671451; call rule not given here;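 further: cells exposed for 96 hours before readout; 0% = vehicle DMSO and 100% = killing by high DMSO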); details: ICB984 medulloblastoma cells, drug combinations, stronger effect = higher value
[15] = growth inhibition, single agents and combos, HTB85, cell-based, BGB or cisplatin IC20 combos, synergistic combos for chromothripsis tumors (AID 1671453; in the data active means inhibition above about 80%;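 further: cells exposed for 96 hours before readout; 0% = vehicle DMSO and 100% = high DMSO killing control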); details: HTB85 osteosarcoma cells, drug combinations, stronger effect = higher value
[16] = growth inhibition, MDA-MB-436, cell-based, BGB or cisplatin combos, synergistic combos for chromothripsis tumors (AID 1671458; call rule not given here;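 further: cells exposed for 96 hours; 0% = vehicle DMSO and 100% = killing by high DMSO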); details: MDA-MB-436 breast carcinoma growth inhibition, drug combinations, stronger effect = higher value
[17] = BT084 cell growth, single and combined drugs, ICGC_MB145, cisplatin and BGB IC40 combos (AID 1671461; in the data active means inhibition above about 80%;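 further: cells exposed to drugs for 96 hours; 0% = vehicle DMSO and 100% = high DMSO full killing control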); details: BT084 medulloblastoma cells, drug combinations, stronger effect = higher value
[18] = RCMB18 cell growth, single agent and combined, cisplatin and BGB IC40 combos (AID 1671462; in the data active means inhibition above about 80%;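 further: cells exposed to compound for four days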); details: RCMB18 medulloblastoma cells, stronger effect = higher value
[19] = CRL1545 cell growth, single agent and combined, cisplatin and BGB IC20 combos (AID 1671464; in the data active means inhibition above about 80%;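 further: cells exposed to compound for 96 hours before readout; 0% = vehicle DMSO and 100% = high DMSO killing control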); details: CRL1545 osteosarcoma cells, stronger effect = higher value
[20] = measured here: with BGB IC20 combination, at 0.5 µM
[21] = measured here: with cisplatin IC20 combination, at 0.5 µM

Chain of NAD(+) hydrolase SARM1 (Homo sapiens) (Q6SZW1 whole entry, looked up): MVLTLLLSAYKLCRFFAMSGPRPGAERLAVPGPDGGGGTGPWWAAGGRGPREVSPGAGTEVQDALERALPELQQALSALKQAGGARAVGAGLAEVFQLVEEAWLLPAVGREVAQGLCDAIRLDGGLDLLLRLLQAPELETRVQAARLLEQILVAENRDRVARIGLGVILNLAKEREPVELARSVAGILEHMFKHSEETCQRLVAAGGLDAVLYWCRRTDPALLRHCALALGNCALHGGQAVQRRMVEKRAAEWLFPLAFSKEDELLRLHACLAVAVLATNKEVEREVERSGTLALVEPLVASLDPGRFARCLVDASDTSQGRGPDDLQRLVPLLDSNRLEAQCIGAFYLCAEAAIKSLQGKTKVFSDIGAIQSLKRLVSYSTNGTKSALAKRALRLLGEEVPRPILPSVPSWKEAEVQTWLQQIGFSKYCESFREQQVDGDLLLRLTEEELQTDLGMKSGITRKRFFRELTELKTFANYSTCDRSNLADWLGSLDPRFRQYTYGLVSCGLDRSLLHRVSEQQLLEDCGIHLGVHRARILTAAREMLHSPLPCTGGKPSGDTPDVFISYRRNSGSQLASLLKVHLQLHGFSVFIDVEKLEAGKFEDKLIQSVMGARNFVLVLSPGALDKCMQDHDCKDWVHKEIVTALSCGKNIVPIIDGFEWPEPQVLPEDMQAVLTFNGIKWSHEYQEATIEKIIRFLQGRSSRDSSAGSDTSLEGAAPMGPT
Chain of ATP-dependent translocase ABCB1 (Homo sapiens) (P08183 whole entry, looked up): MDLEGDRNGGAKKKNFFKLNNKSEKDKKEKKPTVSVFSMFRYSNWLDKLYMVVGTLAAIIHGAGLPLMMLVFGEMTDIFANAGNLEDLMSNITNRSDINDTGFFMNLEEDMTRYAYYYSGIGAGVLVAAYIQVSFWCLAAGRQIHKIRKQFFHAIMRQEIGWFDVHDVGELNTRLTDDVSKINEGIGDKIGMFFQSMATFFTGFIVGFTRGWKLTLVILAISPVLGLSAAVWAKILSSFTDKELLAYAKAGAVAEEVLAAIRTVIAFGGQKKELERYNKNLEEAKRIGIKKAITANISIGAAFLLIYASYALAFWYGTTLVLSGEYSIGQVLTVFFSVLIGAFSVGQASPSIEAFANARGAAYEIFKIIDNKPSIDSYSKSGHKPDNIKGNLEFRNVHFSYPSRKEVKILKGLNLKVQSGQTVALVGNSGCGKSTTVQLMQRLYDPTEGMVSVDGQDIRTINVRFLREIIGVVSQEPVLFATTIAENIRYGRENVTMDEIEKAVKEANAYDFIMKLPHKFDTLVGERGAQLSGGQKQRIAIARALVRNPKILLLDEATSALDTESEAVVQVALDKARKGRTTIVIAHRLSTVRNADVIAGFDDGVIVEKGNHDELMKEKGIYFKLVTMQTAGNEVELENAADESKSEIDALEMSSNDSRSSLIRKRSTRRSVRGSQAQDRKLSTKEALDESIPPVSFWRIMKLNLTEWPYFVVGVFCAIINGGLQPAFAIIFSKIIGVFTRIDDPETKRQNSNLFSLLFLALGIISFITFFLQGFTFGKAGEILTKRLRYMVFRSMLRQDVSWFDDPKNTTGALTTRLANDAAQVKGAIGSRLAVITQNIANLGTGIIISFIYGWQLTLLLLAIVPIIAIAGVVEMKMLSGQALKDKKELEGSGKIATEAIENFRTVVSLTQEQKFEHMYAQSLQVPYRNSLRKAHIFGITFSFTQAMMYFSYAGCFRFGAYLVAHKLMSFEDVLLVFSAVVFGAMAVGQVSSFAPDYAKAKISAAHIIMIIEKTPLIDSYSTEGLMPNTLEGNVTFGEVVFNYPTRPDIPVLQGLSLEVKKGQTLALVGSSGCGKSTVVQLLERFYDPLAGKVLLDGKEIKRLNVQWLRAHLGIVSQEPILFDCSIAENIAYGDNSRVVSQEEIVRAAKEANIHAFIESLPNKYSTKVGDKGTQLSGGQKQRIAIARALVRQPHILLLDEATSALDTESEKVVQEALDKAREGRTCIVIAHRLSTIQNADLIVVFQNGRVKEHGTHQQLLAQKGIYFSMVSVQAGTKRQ

## CCCc1nn(C)c2c(=O)[nH]c(-c3cc(S(=O)(=O)N4CCN(C)CC4)ccc3OCC)nc12
[1]
  outcome: inactive
[2]
  outcome: inactive
[3]
  outcome: inactive
[4]
  outcome: inactive
[5]
  outcome: inactive
[6]
  outcome: inactive
[7]
  remaining NAD: 10 nM (inactive)

## COc1ccc(-c2coc3cc(O)ccc3c2=O)cc1
[8]
  outcome: inactive
[2]
  outcome: inactive
[3]
  outcome: inactive
[9]
  outcome: inactive

## COc1ccc(C(C)=O)c(O)c1
[8]
  AC50: 13.2 nM (active)

## C=C1c2c(Cl)ccc(O)c2C(O)=C2C(=O)[C@]3(O)C(O)=C(C(N)=O)C(=O)[C@@H](N(C)C)[C@@H]3[C@@H](O)[C@H]12
[10]
  survival: 6.83 (inactive)
[7]
  remaining NAD: 10 nM (inactive)

## CC(C)(C)NC[C@H](O)c1ccc(O)c(CO)c1
[7]
  remaining NAD: 10 nM (inactive)

## COc1cc2c(cc1OC)-c1cc3ccc(OC)c(OC)c3c[n+]1CC2
[11]
  fluorescence slope change: 29.3% (inactive)
[10]
  survival: 1.83 (inactive)

## Oc1cc(O)c2c(c1)O[C@H](c1ccc(O)c(O)c1)[C@@H](O)C2
[11]
  fluorescence slope change: 16.4% (inactive)
[10]
  survival: 6.17 (inactive) and 8.75 (inactive)
[7]
  remaining NAD: 10 nM (inactive)

## COc1cc(S(C)=O)ccc1-c1nc2ncccc2[nH]1 (stereo not drawn)
[11]
  fluorescence slope change: 5% (inactive)
[10]
  survival: 5.5 (inactive)

## Cc1cc(C(C)(C)CC(C)(C)C)ccc1OCCOCC[N+](C)(C)Cc1ccccc1
[11]
  fluorescence slope change: 152% (active)
[10]
  survival: 0.167 (inactive)
[7]
  remaining NAD: 10 nM (inactive)

## CN1CCc2c(c3ccccc3n2Cc2ccccc2)C1
[11]
  fluorescence slope change: 70.9% (active)
[10]
  survival: 3.25 (inactive)
[7]
  remaining NAD: 10 nM (inactive)

## NC(=O)CC[C@H](N)C(=O)O
[7]
  remaining NAD: 10 nM (inactive)

## NCCCCN=C(N)N
[11]
  fluorescence slope change: 53.1% (active)

## CC(CN(C)C)CN1c2ccccc2Sc2ccccc21 (stereo not drawn)
[11]
  fluorescence slope change: 102% (active)
[10]
  survival: 1.08 (inactive)
[7]
  remaining NAD: 10 nM (inactive)

## Nc1nc(/C(=C/CC(=O)O)C(=O)N[C@@H]2C(=O)N3C(C(=O)O)=CCS[C@H]23)cs1
[7]
  remaining NAD: 10 nM (inactive)

## CC1(C)S[C@@H]2[C@H](NC(=O)Cc3ccccc3)C(=O)N2[C@H]1C(=O)O
[10]
  survival: 5.08 (inactive)
[7]
  remaining NAD: 10 nM (inactive)

## NC(N)=NCCCCN=C(N)N
[11]
  fluorescence slope change: 59.6% (active)
[10]
  survival: 5.58 (inactive)

## COc1c2ccoc2cc2oc(=O)ccc12
[7]
  remaining NAD: 10 nM (inactive)
[12]; at 0.5 µM, stronger effect = higher value
  inhibition: -22.9% (inactive)
[12]; measured here: combination with BGB IC20, at 0.005 µM
  inhibition: -15%
[12]; measured here: combination with BGB IC40, at 0.005 µM
  inhibition: -30%
[12]; measured here: combination with BGB IC40, at 0.05 µM
  inhibition: 3.17%
[12]; measured here: combination with cisplatin, at 0.5 µM, stronger effect = higher value
  inhibition: -36.3%
[12]; measured here: combination with cisplatin, at 5 µM, stronger effect = higher value
  inhibition: -26.9%
[13]; BGB combo, at 5 µM
  inhibition: -4.43%
[13]; at 0.5 µM
  inhibition: -1.51% (inactive)
[13]; cisplatin combo, at 5 µM
  inhibition: -17.2%
[13]; [20]
  inhibition: 5%
[13]; [21]
  inhibition: 1.07%
[13]; single agent, at 5 µM
  inhibition: -13.4%
[14]; BGB IC20 combo, at 0.005 µM
  inhibition: -7.99%
[14]; BGB IC40 combo, at 0.005 µM
  inhibition: -11.7%
[14]; BGB IC40 combo, at 0.05 µM
  inhibition: -24.6%
[14]; at 0.5 µM
  inhibition: -24.1% (inactive)
[14]; cisplatin combo, at 0.05 µM
  inhibition: -24.6%
[14]; cisplatin combo, at 0.5 µM
  inhibition: -26.9%
[14]; cisplatin combo, at 5 µM
  inhibition: -4.96%
[14]; measured here: 5 uM single agent, at 5 µM
  inhibition: -16.8%
[15]; at 0.5 µM
  inhibition: -23.4% (inactive)
[15]; measured here: with BGB IC20, at 0.5 µM
  inhibition: -60.7%
[15]; measured here: with BGB IC20, at 5 µM
  inhibition: -19.3%
[15]; measured here: with cisplatin IC20, at 0.5 µM
  inhibition: -7.94%
[15]; measured here: with cisplatin IC20, at 5 µM
  inhibition: 10.7%
[15]; single agent, at 5 µM
  inhibition: -6.82%
[16]; at 0.5 µM
  inhibition: -22.2% (inactive)
[16]; measured here: BGB combination, at 0.5 µM
  inhibition: -22.9%
[16]; measured here: BGB combination, at 5 µM
  inhibition: -18.9%
[16]; measured here: cisplatin combination, at 0.5 µM
  inhibition: -40%
[16]; measured here: cisplatin combination, at 5 µM
  inhibition: -24.1%
[17]; at 0.5 µM
  inhibition: -16.4% (inactive)
[17]; cisplatin combination, at 0.5 µM
  inhibition: -9.55%
[17]; cisplatin combination, at 5 µM
  inhibition: -48%
[17]; measured here: BGB IC40 combination 0.05 uM, at 0.05 µM
  inhibition: -9.91%
[17]; single agent, at 5 µM
  inhibition: -11.1%
[18]; at 0.5 µM
  inhibition: -11% (inactive)
[18]; cisplatin combo, at 5 µM
  inhibition: 17.9%
[18]; measured here: BGB IC40 combination, at 0.05 µM
  inhibition: -6.4%
[18]; measured here: combination with cisplatin, at 0.5 µM
  inhibition: -1.6%
[18]; single agent, at 5 µM
  inhibition: -15.2%
[19]; at 0.5 µM
  inhibition: -17.9% (inactive)
[19]; [20]
  inhibition: -18.6%
[19]; [21]
  inhibition: -17.5%
[19]; single agent, at 0.05 µM
  inhibition: -2.38%
[19]; single agent, at 5 µM
  inhibition: 22.5%

## NC(=O)c1ccc[n+]([C@@H]2O[C@H](COP(=O)([O-])OP(=O)(O)OC[C@H]3O[C@@H](n4cnc5c(N)ncnc54)[C@H](O)[C@@H]3O)[C@@H](O)[C@H]2O)c1
[7]
  remaining NAD: 183 nM (active)

## N[C@@H](Cc1cc(I)c(Oc2ccc(O)c(I)c2)c(I)c1)C(=O)O
[11]
  fluorescence slope change: 18.7% (inactive)
[10]
  survival: 4.58 (inactive)
[7]
  remaining NAD: 10 nM (inactive)

## CC(C(=O)O)c1ccc(N2Cc3ccccc3C2=O)cc1 (stereo not drawn)
[11]
  fluorescence slope change: 85.5% (active)
[10]
  survival: 4.83 (inactive)
[7]
  remaining NAD: 10 nM (inactive)

## COC(=O)[C@H]1[C@H]2C[C@H]3c4[nH]c5ccccc5c4CCN3C[C@H]2CC[C@@H]1O
[10]
  survival: 5.58 (inactive)

## CC(=O)Oc1ccccc1C(=O)Oc1ccccc1C(=O)O
[10]
  survival: 16.8 (inactive)

## Cc1cc(/C=C/c2ccc3cc(N(C)C)ccc3[n+]2C)c(C)n1-c1ccccc1
[7]
  remaining NAD: 10 nM (inactive)

## CN(C)CCOC(c1ccccc1)c1ccccc1 (tested in a mixture with another compound)
[11]
  fluorescence slope change: 130% (active)
[10]
  survival: 24.5 (inactive)
[7]
  remaining NAD: 10 nM (inactive)

## C1N2CN3CN1CN(C2)C3
[7]
  remaining NAD: 10 nM (inactive)

## CN(C)CCC(c1ccc(Br)cc1)c1ccccn1 (stereo not drawn)
[11]
  fluorescence slope change: 54.4% (active)
[10]
  survival: 1.08 (inactive)
[7]
  remaining NAD: 10 nM (inactive)

## NCC(O)CC(=O)O (stereo not drawn)
[7]
  remaining NAD: 10 nM (inactive)
